# NR5A2 inv ag: suppresses constitutive activity of human LRH-1; inhibition, % at 3.6 µM; HEK293T StAR-luciferase reporter, LRH-1 transfected, 24 h; O00482; 0.13% of 360,000 active;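 active = inhibition above the mean inhibition of all tested compounds plus 3 SD, cut at about 73% in these data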
# SRC3 inh: inhibitors of human steroid receptor coactivator 3 (SRC3); Q9Y6Q9; HEK293 GAL4-SRC3 luciferase reporter, luminescence; inhibition, % at 3.6 µM; 0.17% of 360,000 active; AID 588352;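 active = inhibition above a per-campaign cutoff, the mean of all compounds plus 3 SD, cut at about 60% in these data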;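 also: higher means less SRC3-driven luciferase light from the GAL4 reporter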
# LGR2 antag: blocks bursicon-induced cAMP signaling via Drosophila LGR2; inhibition, % at 9.99 µM; HEK293 LGR2, CRE-luciferase, bursicon-stimulated, 4 h; 0.35% of 380,000 active;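 active = drop in luminescence signal, shown as inhibition above about 50% in the replicate tests, limit read from the data, passing the limit was not always enough; inconclusive = probably only some replicates passing the limit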;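 also: agonist challenge used bursicon conditioned medium at about half maximal strength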
# SRC2 inh: inhibits human steroid receptor coactivator 2; Q15596; HEK293 GAL4-SRC2 luciferase reporter, luminescence; inhibition, % at 9 µM; 0.17% of 370,000 active; AID 651957;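 active = inhibition above the mean inhibition of all tested compounds plus 3 SD, set per campaign, cut at about 52% in these data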
# SRC1 inh: inhibitors of human steroid receptor coactivator 1 (SRC1); Q15788; 0.12% of 360,000 active; HEK293 GAL4-SRC1 luciferase reporter, luminescence; inhibition, % at 3.6 µM;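 active = inhibition above the campaign mean plus 3 SD, with each screening campaign given its own cutoff, cut at about 60% in these data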
# Hits are given with their value; 0 = inactive; ? = inconclusive; - = not tested or not shown; ! = not active in a repeat. A selection: hits, their analogues and other compounds. The true share with any hit is near 0.45%.
SMILES,NR5A2 inv ag,SRC3 inh,LGR2 antag,SRC2 inh,SRC1 inh
O=C(c1cccc(F)c1)N1CC2(C1)[C@H](c1ccccc1)[C@@H](CO)N2C(=O)C1CCC1,-,-,0,-,-
O=C(C[C@@H]1C=C[C@@H](NC(=O)C2CCOCC2)[C@@H](CO)O1)NCc1ccccc1Cl,-,-,0,-,-
CCCNC(=O)N1CC2(C1)[C@@H](c1ccccc1)[C@@H](CO)N2CC1CC1,-,-,0,-,-
COc1ccc2c3c([nH]c2c1)[C@@H](CO)N(Cc1ccccn1)CC31CCN(C(=O)c2ccccn2)CC1,-,-,0,-,-
COc1ccc(S(=O)(=O)Nc2cc(Sc3ncn[nH]3)c(O)c3ccccc23)cc1,-,-,-,61,-
COc1cccc(C(=O)Nc2nc3ccccc3[nH]2)c1,0,0,-,0,0
N#C[C@@H]1[C@H](c2ccc(C#CC3CCCCC3)cc2)[C@@H](CO)N1C(=O)c1cccc(F)c1,-,-,65,-,-
CC(C)c1cn(CC[C@@H]2CC[C@H](NC(=O)C3CCOCC3)[C@@H](CO)O2)nn1,-,-,0,-,-
Cc1ccc(N(C(=O)CNC(=O)c2ccco2)C(C(=O)NC2CCCCC2)c2cccnc2)cc1C (stereo unspecified),0,0,0,0,0
CC1CCN(c2ccc(-c3cccc(NC(=O)C(F)(F)F)c3)nn2)CC1,0,0,97,0,0
Cc1ccc2nc(-c3ccc(NC(=S)NC(=O)CC(C)C)cc3)sc2c1,0,0,-,0,0
CCOc1ccc(-c2nc(CSCC(=O)N3CCN(c4cccc(OC)c4)CC3)c(C)o2)cc1,0,0,0,59,0
CC(C)NC(=O)N(C)C[C@H]1Oc2ncc(C#CC3CCCCC3)cc2C(=O)N([C@H](C)CO)C[C@H]1C,-,-,0,-,-
COc1ccc2c3c(n(C)c2c1)[C@@H](CO)N(C(=O)CN1CCOCC1)CC31CCN(C(=O)CC2CC2)CC1,-,-,0,-,-
CO[C@@H]1CN(C)C(=O)c2ccc(NC(=O)C3CCOCC3)cc2OC[C@@H](C)N(CC2CC2)C[C@@H]1C,-,-,0,-,-
Oc1ccc(CCNc2ncnc3ccc(Cl)cc23)cc1,0,0,0,0,64
Cc1nc(N)nc(N)c1/C=C/C(C)(C)c1ccc(Cl)cc1,0,0,0,0,70
Nc1ccc(Oc2ccccc2-c2ccccc2)cc1,0,0,-,83,0
CC(C)c1cn(CC[C@H]2CC[C@H](NC(=O)C3CCOCC3)[C@@H](CO)O2)nn1,-,-,0,-,-
C[C@@H]1CN([C@H](C)CO)C(=O)c2cc(NC(=O)CCCN(C)C)ccc2O[C@@H](C)CCCCO[C@H]1CN(C)S(=O)(=O)c1ccccc1,-,-,0,-,-
COc1ccc(C(=O)C(CCC(CNC(C)(C)C)C(=O)c2ccc(OC)cc2)CNC(C)(C)C)cc1 (stereo unspecified),0,0,?,54,0
O=C(NCCc1ccccc1)c1ccc2nccnc2c1,0,0,68,0,0
CCCC(=O)N1CC2(C1)CN(C(=O)CC1CC1)[C@@H](CO)c1c2c2ccc(OC)cc2n1C,-,-,0,-,-
COc1ccc(NC(=O)N(C)C[C@@H]2OCCCC[C@H](C)Oc3ccc(NS(=O)(=O)c4ccc(OC)cc4)cc3C(=O)N([C@H](C)CO)C[C@H]2C)cc1,-,-,0,-,-
N#C[C@@H]1[C@H](c2ccc(C#Cc3cccc(F)c3)cc2)[C@@H](CO)N1C(=O)C1CC1,-,-,54,-,-
SMILES,NR5A2 inv ag,SRC3 inh,LGR2 antag,SRC2 inh,SRC1 inh
Cc1ccc2oc(-c3cccc(NC(=O)C4CCCO4)c3)nc2c1 (stereo unspecified),0,0,-,0,0
c1nc(CCO[C@H]2CCCCO2)cc2cc3c(cc12)OCO3,0,0,91,0,0
O=C(c1ccccc1)N1CC(=O)N2[C@@H](CO)[C@@H](c3ccc(C#Cc4ccccc4)cc3)[C@@H]2C1,-,-,0,-,-
Cc1ccc(-c2nc(-c3ccccc3)no2)c(Cl)c1,0,0,67,0,0
COc1ccc(C(=O)Nc2nc3ccccc3[nH]2)cc1,0,0,90,0,0
COc1ccc2c3c(n(C)c2c1)[C@H](CO)N(C)CC31CCN(S(=O)(=O)c2cccs2)CC1,-,-,0,-,-
O=C(/C=C/Nc1ccccc1F)c1cccs1,0,0,80,0,0
Cc1ccc(NC(=O)c2cc3ccccc3oc2=O)cc1S(=O)(=O)N(C)C,75,85,-,-,85
c1nc(C2CCCCC2)cc2cc3c(cc12)OCO3,0,0,0,0,0
CN1CCN(c2ncnc3scc(-c4ccccc4Cl)c23)CC1,0,63,0,0,0
O=C(/C(=C/c1ccc(Cl)cc1)c1nc2ccccc2[nH]1)c1cccs1,0,62,-,-,0
COc1cccc(F)c1C(C[N+](=O)[O-])c1c(N)n(C)c(=O)n(C)c1=O (stereo unspecified),0,0,64,0,0
C/C(CC(C)(C)C1CCCCC1)=N\NC(N)=S,0,62,0,0,0
O=c1[nH]c(=O)n([C@H]2C[C@H](O)[C@@H](CO)O2)cc1F,0,67,0,0,66
COc1ccc(-c2cc(CCCC(=O)NCCc3cc(OC)ccc3OC)no2)cc1,0,0,0,0,0
N=c1c2c(n(Cc3ccc(F)cc3)c3c1CCC3)CCCC2,0,0,0,0,0
Cc1ccc(C(=O)Nc2nc3ccccc3[nH]2)cc1,0,0,89,0,0
C#CCN(C[C@@H]1[C@@H](OC(=O)NCc2ccccc2F)[C@@H](OC(=O)NCc2ccccc2F)Cn2c(=O)ccc(=O)n21)S(=O)(=O)c1ccc(C)cc1,0,0,68,0,0
Cc1noc(C)c1NC(=O)N(C)C[C@@H]1Oc2ccc(NC(=O)c3ccncc3)cc2C(=O)N([C@H](C)CO)C[C@@H]1C,-,-,0,-,-
O=C(O)c1ccc(N/N=C/c2ccc3nccnc3c2)cc1,0,62,96,68,0
N#C[C@@H]1[C@@H](c2ccc(C#Cc3ccccc3F)cc2)[C@H](CO)N1C(=O)C1CCCC1,-,-,0,-,-
c1csc(-c2ccc3ccccc3n2)c1,0,0,-,0,0
Clc1ccc(-c2csc(=Nc3cccnc3)n2CCCn2ccnc2)cc1Cl,0,0,-,57,0
CCN(CC)C(=O)Oc1ccc2c(=O)c(-c3ccc(OC)cc3)coc2c1,0,0,0,0,0
CC(=NNc1nc2ccccc2o1)c1ncccn1,0,0,0,0,0
SMILES,NR5A2 inv ag,SRC3 inh,LGR2 antag,SRC2 inh,SRC1 inh
COc1ccc(-c2ccc(NC(=O)c3ccco3)cc2)nn1,0,0,66,0,0
Cc1nnc(C)n1/N=C/c1c(O)ccc2ccccc12,0,0,0,0,0
Cc1ccc(C(=O)Nc2cc3ccccc3oc2=O)cc1,0,0,99,0,0
O=C1/C(=C/c2ccccc2O)SC(=S)N1Cc1cccnc1,0,0,83,0,0
COc1ccc(-n2ncc(N(C)n3cccc3)c(Cl)c2=O)cc1,0,0,0,0,0
CO[C@@H]1CN(C)C(=O)c2ccc(NC(=O)c3nc4ccccc4s3)cc2OC[C@@H](C)N(Cc2cncnc2)C[C@H]1C,-,-,0,-,-
COCCCNc1ccn2nc(-c3ccccc3)cc2n1,0,0,72,0,0
CN1C(=O)c2cc(NC(=O)c3ccc(Cl)cc3)ccc2OC[C@@H]2O[C@@H](CC(=O)NCc3cccc(F)c3)CC[C@@H]21,-,-,0,-,-
